Rce1 inh: yeast Ras-converting enzyme inhibition; Q03530; yeast membranes, quenched prenylated peptide cleavage fluorescence; calls only; actives 0.27% (n = 290,000);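 active = fall in fluorescence gain of 50% or more versus controls, with final raw signal at or below 3038400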;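 note: plate controls were neutral control wells for no effect and wells lacking membranes for full effect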
ABHD5 PLIN5 PPI: ABHD5-PLIN5 protein interaction inhibition. Split G. princeps luciferase complementation, luminescence, 4 h. inhibition, % at 4 µM. actives 0.78% (n = 360,000);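 active = inhibition above the mean inhibition across every tested compound plus 3 SD, cut at about 22% in these data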;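 note: 0% = DMSO only wells and the 100% control is not disclosed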
PfM18AAP inh: blocks P. falciparum M18 aspartyl aminopeptidase; recombinant PfM18AAP, H-Glu-NHMec fluorogenic cleavage; actives 1.2% (n = 290,000); inhibition, % at 7.35 µM; AID 1822;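 active = inhibition above the campaign mean inhibition over all tested compounds plus 3 SD, cut at about 28% in these data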;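 note: 0% = plate median of test compound wells and 100% = 2 mM ZnCl2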
Exocytosis inh: blocks lytic granule exocytosis; TALL-104 LAMP-1 surface exposure, flow cytometry; cells stimulated with thapsigargin and PMA; actives 0.66% (n = 360,000); inhibition, % at 10 µM; AID 651702;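 active = inhibition above about 55%, limit read from the data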
Platelet DG rel: modulates dense granule release in human platelets; human platelet-rich plasma, SFLLRN dense granule ATP release, luminescence; inhibition, %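 (compounds screened at 7.5 µM in platelet-rich plasma)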; AID 1663; actives 0.22% (n = 300,000);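 active = mean replicate score, as percent of positive control, at or above 50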
ABHD5 PLIN5 conf: ABHD5-PLIN5 interaction inhibition, confirmed | shares compounds with ABHD5 PLIN5 PPI | biochemical ABHD5-PLIN5 interaction, luminescence | inhibition, % at 4 µM | actives 67% (n = 2,200) | AID 651612; in the data active = inhibition above about 23%;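 note: 0% = DMSO vehicle wells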
HNF4 counter: active in HNF4 split-luciferase counter-screen for ABHD5-PLIN5 inhibitors | shares compounds with ABHD5 PLIN5 PPI | HNF4 dimerization, luminescence, biochemical | inhibition, % at 4 µM | actives 77% (n = 2,200);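 active = mean inhibition across replicate wells exceeding the computed hit threshold, cut at about 13% in these data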;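 note: light from luciferase halves that rejoin when HNF4 fusion proteins dimerize; 0% = DMSO only wells and the 100% control is not given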
Target sequence (P41235 whole entry, looked up, the tested form may be a part): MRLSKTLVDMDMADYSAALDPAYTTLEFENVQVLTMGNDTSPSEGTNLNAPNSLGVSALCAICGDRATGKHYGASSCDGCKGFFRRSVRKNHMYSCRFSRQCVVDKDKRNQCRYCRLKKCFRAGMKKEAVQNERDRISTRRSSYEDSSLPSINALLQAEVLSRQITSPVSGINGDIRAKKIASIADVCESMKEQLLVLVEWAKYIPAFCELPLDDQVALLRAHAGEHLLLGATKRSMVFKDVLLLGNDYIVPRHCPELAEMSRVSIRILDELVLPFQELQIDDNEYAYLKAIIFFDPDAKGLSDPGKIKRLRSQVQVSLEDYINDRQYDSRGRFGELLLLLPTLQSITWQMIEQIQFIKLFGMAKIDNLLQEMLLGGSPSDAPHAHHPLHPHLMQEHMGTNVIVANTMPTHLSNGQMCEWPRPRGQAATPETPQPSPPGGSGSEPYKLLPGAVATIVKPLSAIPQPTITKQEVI
* = called active by the depositor; i = inactive; nt = not tested or not shown. Shown are actives, neighbours in structure and some others; about 2.6% of the full set was active somewhere.

SMILES	Rce1 inh	ABHD5 PLIN5 PPI	PfM18AAP inh	Exocytosis inh	Platelet DG rel	ABHD5 PLIN5 conf	HNF4 counter
CN(C)CCOc1ccc(-c2c(-c3ccsc3)sc3ccccc23)cc1	nt	29.2*	nt	1.3	nt	12.1	-1.6
Cc1cccc(C)c1NC(=O)C(CCc1ccccc1)n1c(=O)c(-c2cc3ccccc3[nH]2)nc2ccccc21 (stereo not given)	nt	4.7	nt	5.6	nt	nt	nt
COc1cc(/C=C/C(=O)c2cccc([N+](=O)[O-])c2)cc(OC)c1OC	i	29.6*	7.5	-1.8	-13.3	95.1*	92.3*
COC(=O)c1cc(C)nc2c1c(C)nn2-c1ccccc1	nt	1.3	nt	2.7	nt	nt	nt
C=CCn1c2ccccc2c2nnc(SCCN3CCCCC3)nc21	i	5.1	2.5	17.5	3.0	nt	nt
O=[N+]([O-])c1cccc(CN2CCN(c3ncccn3)CC2)c1	i	3.8	-0.5	-6.8	-7.5	nt	nt
CCC(=O)Nc1cccc(C(=O)/C=C/c2cccs2)c1	i	32.8*	-2.1	-10.9	-11.1	48.9*	37.3*
O=C1OC(c2ccc(Cl)cc2)=N/C1=C\C=C\c1ccco1	i	52.8*	2.5	-0.8	-1.7	18.1	17.3*
CC(C)(C)S(=O)N1Cc2cc(C(=O)O)nc(-c3cccc(-c4cc5ccccc5o4)c3)c2[C@H]1CCO (stereo not given in full)	nt	1.6	nt	-1.5	nt	nt	nt
Cc1ccc(S(=O)(=O)N(CC(=O)NCc2cccnc2)c2ccc(F)cc2)cc1	i	-5.1	-11.6	-9.2	-0.6	nt	nt
CCOC(=O)CSc1nnc(-c2ccc(NS(=O)(=O)c3ccc(C)cc3)cc2)o1	i	1.6	0.8	14.6	-8.4	nt	nt
Cc1nc(C(=O)Nc2ccc(Cl)cc2)nn1-c1ccc([N+](=O)[O-])cc1	i	2.9	-4.5	-0.9	-1.3	nt	nt
CCOc1cc(/C=C2\COc3ccccc3C2=O)ccc1OCC(=O)N(C)C	i	60.7*	-3.5	-10.1	0.0	77.1*	69.3*
c1ccc2c(c1)Nc1cc3ccccc3cc1S2	i	-8.9	0.5	12.1	11.7	nt	nt
Nc1ccccc1SC(CC(=O)c1ccccc1)c1ccc([N+](=O)[O-])cc1 (stereo not given)	nt	71.1*	nt	35.4	nt	70.5*	85.4*
O=C1C=CC(=O)N1Cc1ccccc1	i	31.6*	-129.0	10.5	5.0	3.8	1.6
O=C(CC1(O)C(=O)Nc2ccccc21)c1ccc(-n2cccc2)cc1 (stereo not given)	i	0.8	5.5	1.2	-0.4	nt	nt
CCOC(=O)c1ccc(NC(=O)CSc2nc3c(c(=O)n2CC)SC(C)C3)cc1 (stereo not given)	i	81.3*	-2.6	1.2	6.5	4.1	8.4
N#Cc1c(NC(=S)NC(=O)c2ccccc2)sc2c1CCN(CCc1ccccc1)C2	i	nt	1.6	nt	-1.4	nt	nt
COc1cc(C)cc(C(=O)C=Cc2ccccc2)c1O	nt	64.1*	nt	-24.5	nt	94.6*	75.2*
CCOc1ccc(/C=C/[N+](=O)[O-])c2ccccc12	i	79.2*	22.0	101.5*	1.9	102.5*	108.0*
O=[N+]([O-])c1ccc(S(=O)(=O)c2ccccc2)nc1	i	53.7*	-300.5	33.8	0.2	56.6*	108.7*
O=S(=O)(/C(=C\c1ccc(C(F)(F)F)cc1)c1nc2ccccc2[nH]1)c1ccccc1	nt	86.0*	nt	69.7*	nt	101.2*	96.5*
O=C(CCc1nc2ccccc2c(=O)[nH]1)NCc1ccccn1	i	-5.0	-13.0	-2.7	0.2	nt	nt
C/C(Cc1ccccc1)=N\NC(=O)CNC(=O)/C=C\c1ccccc1	i	-3.6	-0.3	-3.1	11.2	nt	nt
SMILES	Rce1 inh	ABHD5 PLIN5 PPI	PfM18AAP inh	Exocytosis inh	Platelet DG rel	ABHD5 PLIN5 conf	HNF4 counter
Cn1ccnc1C(=O)C1CCCN(Cc2cn[nH]c2-c2ccc(-c3ccccc3)cc2)C1 (stereo not given)	i	0.4	-10.1	29.8	19.7	nt	nt
N#C/C(=C/c1cccc(O)c1)C(=O)NCc1ccc(Cl)cc1	i	23.7*	15.6	-8.3	2.7	63.9*	55.1*
COc1cc(/C=C/C(=O)c2ccc(C)c([N+](=O)[O-])c2)cc(OC)c1O	i	64.9*	-21.7	1.2	21.8	78.6*	71.6*
O=C(Nc1nnc(SCc2ccc(F)cc2)s1)c1ccc2c(c1)C(=O)N(c1ccccc1Cl)C2=O	i	-0.2	4.4	0.9	2.0	nt	nt
CCN1CCN(c2ccc(NC(=O)c3ccc(Br)o3)cc2)CC1	i	-0.9	-0.3	1.0	2.7	nt	nt
COc1ccc(/C=C/C(=O)c2cc3cccc(OC)c3oc2=O)cc1	i	37.5*	2.7	-1.3	5.6	64.1*	52.9*
C=C1C(=O)OC2CC1C(OC(C)=O)CC(C)=CCCC(C)=CCCC2(C)O (stereo not given)	nt	61.2*	nt	2.2	nt	83.1*	65.5*
Cc1ccc(S(=O)(=O)Nc2nc3ccccc3nc2NCc2ccco2)cc1C	i	27.7*	17.2	-2.7	3.2	14.6	26.9*
CCCCN(CCCC)CCNC(=O)CN1C(=O)COc2ccc(S(=O)(=O)N3CCC(C)CC3)cc21	i	-3.3	1.3	-1.2	-21.8	nt	nt
Cc1cccc(C)c1NC(=O)C(c1ccc(C#N)cc1)n1c(=O)c(-c2ccco2)nc2ccccc21 (stereo not given)	nt	49.8*	nt	16.5	nt	62.8*	8.1
O=C1CCN(CCc2ccccc2)CCN1[C@H](CSc1ccccc1)c1ccccc1	i	7.7	4.8	9.8	10.0	nt	nt
COCOc1cc(O)c(C(=O)/C=C/c2ccccc2)c(OCOC)c1	i	41.1*	nt	-2.1	-1.2	69.4*	62.6*
COCc1nnc(NC(C)=O)s1	i	7.8	0.8	-0.1	-0.4	nt	nt
COc1ccccc1C(c1c(O)nc(SC)[nH]c1=O)c1c(O)nc(SC)[nH]c1=O	i	23.5*	nt	-9.5	14.1	48.6*	42.5*
O=C(C(Br)=Cc1ccccc1)c1ccccc1	nt	50.8*	nt	17.1	nt	83.0*	97.6*
CCN(CC)CCc1nc(-c2ccccc2)no1	nt	55.8*	nt	-1.9	nt	84.4*	43.0*
N#Cc1ccc(/C=C/C(=O)c2ccco2)cc1	i	63.0*	6.9	-1.5	-2.6	93.5*	94.8*
Cc1ccc(OCCN(C)C(=O)CC2C(=O)NCCN2CC(C)(C)C)cc1 (stereo not given)	i	-3.6	1.7	-2.8	-3.3	nt	nt
Cc1cccc(C=CC(=O)c2ccccc2)c1	nt	26.7*	nt	-21.0	nt	56.6*	44.0*
COc1ccccc1OS(=O)(=O)c1ccc(NC(C)=O)cc1	i	3.1	-5.1	7.5	2.8	nt	nt
